Laboratory results as given in PubChem BioAssay AID463173 (ICCB-Longwood Screening Facility, Harvard Medical School, 2010).
About 4,300 (8.3%) of roughly 52,000 compounds were called active. Cut-off read from the data, not from the text of the source: active = survival mostly below about 52% (no sharp cut-off); inactive = mostly above about 56%. The full list was thinned out, with actives kept by preference.

Each compound was assayed on DeltatarO mutant (assay: S. aureus survival, RN4220 and DeltatarO strains – OD600, teichoic acid synthesis inhibitors, primary screen (AID 463173)). Settings: S. aureus RN4220 wild type/DeltatarO growth, OD600, 18 h, active compounds read low, screened at 18.75 µg/mL (by protocol).

SMILES | survival
Cc1ccc(S(=O)(=O)N(CC(=O)Nc2ccc(C(C)C)cc2)Cc2ccccc2)cc1 | 54% (inactive)
Cc1ccc(-c2nnc(SCC(=O)NCc3ccccc3)o2)cc1 | 142% (inactive)
CCC(=O)n1nc(-c2cccnc2)nc1NCc1ccc(F)cc1 | 88% (inactive)
CC(=O)c1ccc(OC(=O)c2c(-c3ccccc3Cl)noc2C)cc1 | 94% (inactive)
O=C(Cn1nc2c(cc1=O)CCCC2)NCc1ccc(Cl)cc1 | 115% (inactive)
N#Cc1ccc2c(c1)nc1c3cccc4cccc(c(=O)n21)c43 | 72% (inactive)
COc1cccc(-c2nc(CS(=O)(=O)CC(=O)NCCc3ccc(Cl)cc3)c(C)o2)c1 | 63% (inactive)
Cc1cc(C)cc(Nc2sc(C(=O)c3ccccc3)c(N)c2S(=O)(=O)c2ccccc2)c1 | 101% (inactive)
CCOC(=O)c1cnc2c(C)cc(C)cc2c1Nc1ccc(N2CCOCC2)cc1 | 14% (active)
Cc1oc2ncnc(N3CCOCC3)c2c1C(=O)NCc1ccc(Cl)cc1 | 94% (inactive)
CCOc1ccccc1NC(=O)C1CCN(S(=O)(=O)c2cc(Br)cc3c2N(C(C)=O)CC3)CC1 | 69% (inactive)
Cc1ccc(Cl)cc1N1CCN(C(=O)C2CCCN(S(=O)(=O)c3ccc(Br)s3)C2)CC1 (centres undefined) | 113% (inactive)
O=C(O)CCCC(=O)N1CCc2cc(S(=O)(=O)NCc3ccccc3)ccc21 | 111% (inactive)
Nc1c(C(=O)Nc2ccccc2)nnn1Cc1ccc(F)cc1Cl | 99% (inactive)
Cc1c(Cl)cccc1NC(=O)c1ccc(NC(=O)N2CCSc3ncccc32)cc1 | 72% (inactive)
COc1ccc(-n2c(SCC(=O)NCc3ccccc3)nc3c([nH]c4ccccc43)c2=O)cc1 | 93% (inactive)
COc1ccc(OC)c(CNC(=O)CCn2c(=O)c3cccn3c3ccc(F)cc32)c1 | 58% (inactive)
Cc1cccc(Cn2cccc2CNS(=O)(=O)c2ccccc2F)c1 | -2% (active)
COc1ccc(C)cc1S(=O)(=O)NCC(c1cccs1)S(=O)(=O)c1ccc(C)cc1 (centres undefined) | 69% (inactive)
CC(=O)c1ccc(N2CCN(c3ncnc4c3c(-c3ccccc3)cn4-c3ccc(Cl)cc3)CC2)cc1 | 91% (inactive)
Cc1c(Cl)cccc1-n1c(CCC(=O)O)ccc1-c1cccs1 | 35% (active)
COc1ccc(NCc2cccn2-c2nnc(N3CCC(C)CC3)s2)c(OC)c1 | 73% (inactive)
Cn1nc(C(=O)NCc2ccccc2)c2c1-c1ccccc1S(=O)(=O)C2 | 85% (inactive)
COc1ccccc1Cn1ccn(Cc2c(F)cccc2Cl)c(=O)c1=O | 110% (inactive)
COc1cc(Cl)c(C)cc1NC(=O)CCn1c(=O)c2cccn2c2cccnc21 | 83% (inactive)
CCC(CC)C(=O)N1CCc2cc(OC)c(OC)cc2C1COc1ccc2c(C)cc(=O)oc2c1 (centres undefined) | 83% (inactive)
Cc1cccc(-n2nnc(-c3nc(-c4cccs4)no3)c2N)c1C | 60% (inactive)

SMILES | survival
CCOCCCNC(=O)Cn1ncc2c([nH]c3ccc(C)cc32)c1=O | 83% (inactive)
Cc1cc(-c2ccc(C)c(S(=O)(=O)N(C)c3ccc(C)c(C)c3)c2)on1 | 86% (inactive)
COc1ccccc1/C=C/c1nc(C#N)c(NCCc2ccccc2)o1 | 71% (inactive)
O/N=C1\CCCc2nnc3c(c21)CCCC3 | 101% (inactive)
CCCCN(CC)C(=O)Cn1c(=O)n(-c2ccc(OCC)cc2)c(=O)c2c3c(sc21)CCCC3 | 89% (active)
CCOC(=O)c1cnc2c(C)cc(C)cc2c1NCCc1ccc(OC)c(OC)c1 | 66% (inactive)
CC(=O)c1cc(-c2ccc(F)cc2)n(CC(=O)NC2CCC(C)CC2)c1C (centres undefined) | 67% (inactive)
COc1ccc(C)cc1-n1cnc2cc(C(=O)NC3CCCC3)ccc21 | 119% (inactive)
CC1Cc2ccccc2N1S(=O)(=O)c1nnc(NC(=O)c2cccc(F)c2)s1 (centres undefined) | 6% (active)
COc1ccccc1N1CCN(C(=O)CSc2nc3ccccc3nc2Cc2ccccc2)CC1 | 101% (inactive)
Cc1cn(C(=O)c2ccccc2)c(=O)[nH]c1=O | 57% (active)
CCN1CCN(C(=O)Cn2ncc3c4ccccc4n(Cc4c(C)cc(C)cc4C)c3c2=O)CC1 | 124% (inactive)
COCCN1Cc2cccc(C(=O)Nc3ccc(C(=O)OC)cc3)c2C1=O | 82% (inactive)
Cc1cccc(NC(=O)CSc2nc(-c3ccco3)cc(C(F)(F)F)n2)c1C | 69% (inactive)
O=C(Nc1onc2c1CCCC2)c1ccccc1 | 105% (inactive)
Cc1ccc(C(=O)Nc2cc(-c3nc4cc(Cl)ccc4o3)ccc2C)c(C)c1 | 85% (inactive)
O=S(=O)(c1ccccc1)c1nc(-c2ccccc2Cl)oc1N1CCCCCC1 | 27% (active)
C=C(C)Cn1c(SCC(=O)Nc2ccccc2C)nc2sc3c(c2c1=O)CCCC3 | 126% (inactive)
CCCn1c(=O)c2sccc2n2c(CCCC(=O)NC3CCCCC3)nnc12 | 80% (inactive)
Cc1cccc(-c2noc(CSc3nc(-c4ccc(F)cc4)cc(=O)[nH]3)n2)c1 | 83% (inactive)
CCC1CCCCN1S(=O)(=O)c1ccc(C(=O)Nc2sc3c(c2C(N)=O)CCC3)cc1 (centres undefined) | 68% (inactive)
CCCc1cc(=O)oc2cc(C)c3c(-c4ccccc4)c(C)oc3c12 | -10% (active)
Cc1ccc(Cn2c3ccccc3c3cnn(CC(=O)N4CCCCCC4)c(=O)c32)cc1 | 19% (active)
COc1ccc(-c2nnc(Nc3ccc(OC)c(C(N)=O)c3)c3ccccc23)cc1 | 41% (active)
COc1ccc2oc(-c3cccc(NC(=O)c4cc([N+](=O)[O-])ccc4N4CCOCC4)c3)nc2c1 | 49% (inactive)
CCOC(=O)c1ccc(NC(=O)CSc2c(C(C)C)cnc3c2c(=O)n(C)c(=O)n3C)cc1 | 107% (inactive)
CCCCOC(=O)c1ccc(Nc2nnc(-n3nc(C)cc3C)c3ccccc23)cc1 | 98% (inactive)
